Test results reported in PubChem BioAssay AID1159580 (chemical genetic matrix, 2015).
In all, about 5,500 compounds went through this assay and about 2,000 (36%) were called active. About 18% were inconclusive and are not listed. No stated cut-off is given here; in the data, active means normalized growth mostly below about 0.91 (no sharp cut-off); inconclusive means no clear call, values can overlap the other calls; inactive means mostly above about 0.92. This is one part of the list.

Test: chemical genetic growth profiling, strain panel (AID 1159580);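 further: tested at 20 µM; growth read once vehicle control cultures reached saturation at 30 °C; 1 = growth at the plate median or of vehicle wells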
Conditions: S. cerevisiae deletion strains, growth OD

Measured: normalized growth

OC(CCN1CCCCC1)(c1ccccc1)C1CC2C=CC1C2 (centres undefined)
inactive: locus YAL021C, strain ccr4, stronger effect = lower value 1.01 | locus YAL026C, strain drs2, stronger effect = lower value 1 | locus YAL030W, strain snc1, stronger effect = lower value 1.02 | locus YBL061C, strain skt5, stronger effect = lower value 1.02 | locus YBR009C, strain hhf1, stronger effect = lower value 0.985 | locus YBR023C, strain chs3, stronger effect = lower value 0.999 | locus YBR171W, strain sec66, stronger effect = lower value 1 | locus YBR231C, strain swc5, stronger effect = lower value 0.999 | locus YBR279W, strain paf1, stronger effect = lower value 0.99 | locus YCL011C, strain gbp2, stronger effect = lower value 1.01 | locus YCL016C, strain dcc1, stronger effect = lower value 1.04 | locus YCL061C, strain MRC1, stronger effect = lower value 0.996 | locus YCL069W, strain vba3, stronger effect = lower value 0.977 | locus YCR088W, strain abp1, stronger effect = lower value 1 | locus YDL005C, strain med2, stronger effect = lower value 1 | locus YDL040C, strain nat1, stronger effect = lower value 1 | locus YDR001C, strain nth1, stronger effect = lower value 0.997 | locus YDR069C, strain doa4, stronger effect = lower value 1.02 | locus YDR137W, strain rgp1, stronger effect = lower value 1.01 | locus YDR159W, strain sac3, stronger effect = lower value 0.992 | locus YDR195W, strain ref2 1.01 | locus YDR297W, strain sur2, stronger effect = lower value 1 | locus YDR334W, strain swr1, stronger effect = lower value 0.965 | locus YDR335W, strain msn5, stronger effect = lower value 1 | locus YDR392W, strain spt3, stronger effect = lower value 1.03 | locus YEL003W, strain gim4, stronger effect = lower value 0.993 | locus YEL037C, strain rad23, stronger effect = lower value 0.988 | locus YEL061C, strain CIN8 (second series), stronger effect = lower value 0.983 | locus YER015W, strain faa2, stronger effect = lower value 1 | locus YER016W, strain bim1, stronger effect = lower value 1.03 | locus YER111C, strain swi4, stronger effect = lower value 1 | locus YER155C, strain BEM2 (second series), stronger effect = lower value 1.01 | locus YFR010W, strain ubp6, stronger effect = lower value 0.966 | locus YGL167C, strain pmr1, stronger effect = lower value 1 | locus YGL173C, strain kem1, stronger effect = lower value 1.01 | locus YGL227W, strain vid30, stronger effect = lower value 0.989 | locus YGL240W, strain doc1, stronger effect = lower value 0.994 | locus YGL253W, strain hxk2, stronger effect = lower value 1.01 | locus YHR013C, strain ard1, stronger effect = lower value 1.03 | locus YHR027C, strain rpn1, stronger effect = lower value 0.991 | locus YHR030C, strain SLT2, stronger effect = lower value 0.977 | locus YHR079C, strain IRE1, stronger effect = lower value 0.996 | locus YHR142W, strain chs7, stronger effect = lower value 1 | locus YJL092W, strain hpr5, stronger effect = lower value 1.01 | locus YJL095W, strain BCK1 (second series), stronger effect = lower value 1 | locus YJL095W, strain BCK1, stronger effect = lower value 0.996 | locus YJL115W, strain asf1, stronger effect = lower value 0.984 | locus YJL129C, strain trk1, stronger effect = lower value 0.987 | locus YJL154C, strain vps35, stronger effect = lower value 0.987 | locus YJL164C, strain tpk1, stronger effect = lower value 0.997 | locus YJL166W, strain qcr8, stronger effect = lower value 0.982 | locus YJR066W, strain TOR1, stronger effect = lower value 0.935 | locus YKL160W, strain elf1, stronger effect = lower value 1.03 | locus YKR026C, strain gcn3, stronger effect = lower value 0.987 | locus YKR091W, strain srl3, stronger effect = lower value 1 | locus YLL001W, strain dnm1, stronger effect = lower value 0.993 | locus YLL026W, stronger effect = lower value 0.997 | locus YLL041C, strain sdh2, stronger effect = lower value 1.03 | locus YLR027C, strain aat2, stronger effect = lower value 1 | locus YLR113W, strain HOG1, stronger effect = lower value 0.987 | locus YLR221C, strain rsa3, stronger effect = lower value 0.993 | locus YLR258W, strain gsy2, stronger effect = lower value 0.998 | locus YLR262C, strain YPT6 (second series), stronger effect = lower value 0.984 | locus YLR320W, strain mms22, stronger effect = lower value 0.979 | locus YLR342W, strain FKS1, stronger effect = lower value 1.01 | locus YLR357W, strain rsc2, stronger effect = lower value 0.995 | locus YLR370C, strain arc18, stronger effect = lower value 1.01 | locus YLR384C, strain iki3, stronger effect = lower value 1.01 | locus YML120C, strain ndi1, stronger effect = lower value 0.981 | locus YMR058W, strain fet3, stronger effect = lower value 1 | locus YMR125W, strain sto1, stronger effect = lower value 0.985 | locus YMR129W, stronger effect = lower value 1 | locus YMR205C, strain PFK2, stronger effect = lower value 1.01 | locus YMR231W, strain pep5, stronger effect = lower value 0.995 | locus YNL071W, strain lat1, stronger effect = lower value 0.985 | locus YNL183C, strain NPR1, stronger effect = lower value 0.951 | locus YNL209W, strain ssb2, stronger effect = lower value 0.995 | locus YNL248C, strain rpa49, stronger effect = lower value 1 | locus YNL322C, strain KRE1 (second series), stronger effect = lower value 0.995 | locus YNR049C, strain mso1, stronger effect = lower value 1.01 | locus YOR001W, strain rrp6, stronger effect = lower value 0.949 | locus YOR070C, strain gyp1, stronger effect = lower value 0.989 | locus YOR080W, strain dia2, stronger effect = lower value 1 | locus YOR083W, strain WHI5, stronger effect = lower value 1.03 | locus YOR106W, strain vam3, stronger effect = lower value 0.995 | locus YOR231W, strain MKK1, stronger effect = lower value 0.991 | locus YOR265W, strain rbl2, stronger effect = lower value 1.01 | locus YOR270C, strain vph1, stronger effect = lower value 0.929 | locus YOR290C, strain snf2, stronger effect = lower value 1.06 | locus YPL051W, strain arl3, stronger effect = lower value 1.01 | locus YPL078C, strain atp4, stronger effect = lower value 1.02 | locus YPL106C, strain sse1, stronger effect = lower value 1.05 | locus YPL240C, strain hsp82, stronger effect = lower value 0.982 | locus YPL256C, strain CLN2, stronger effect = lower value 0.978
